# Test results as given in publication PMC13541613, “GHT-SELEX demonstrates unexpectedly high intrinsic sequence specificity and complex DNA binding of many human transcription factors”.
# Key:
# Assay in all cases: HT-SELEX; 20 mM HEPES pH 7, 140 mM KCl, 5 mM NaCl, 1 mM K2HPO4, 2 mM MgSO4, 100 uM EGTA, ZnSO4, 0.1% Tween20; room temperature, 1 h; high values mean tight binding
# Conditions in all cases: protein: ivt; tags: eGFP (N-terminal); dsDNA, one strand shown
# ZNF721 full-length = ZNF721 full-length (Homo sapiens, UniProt Q8TF20-2 1-923)
# ZNF721 full-length, sequence (Q8TF20 other isoform, or with tags, fused parts or gaps): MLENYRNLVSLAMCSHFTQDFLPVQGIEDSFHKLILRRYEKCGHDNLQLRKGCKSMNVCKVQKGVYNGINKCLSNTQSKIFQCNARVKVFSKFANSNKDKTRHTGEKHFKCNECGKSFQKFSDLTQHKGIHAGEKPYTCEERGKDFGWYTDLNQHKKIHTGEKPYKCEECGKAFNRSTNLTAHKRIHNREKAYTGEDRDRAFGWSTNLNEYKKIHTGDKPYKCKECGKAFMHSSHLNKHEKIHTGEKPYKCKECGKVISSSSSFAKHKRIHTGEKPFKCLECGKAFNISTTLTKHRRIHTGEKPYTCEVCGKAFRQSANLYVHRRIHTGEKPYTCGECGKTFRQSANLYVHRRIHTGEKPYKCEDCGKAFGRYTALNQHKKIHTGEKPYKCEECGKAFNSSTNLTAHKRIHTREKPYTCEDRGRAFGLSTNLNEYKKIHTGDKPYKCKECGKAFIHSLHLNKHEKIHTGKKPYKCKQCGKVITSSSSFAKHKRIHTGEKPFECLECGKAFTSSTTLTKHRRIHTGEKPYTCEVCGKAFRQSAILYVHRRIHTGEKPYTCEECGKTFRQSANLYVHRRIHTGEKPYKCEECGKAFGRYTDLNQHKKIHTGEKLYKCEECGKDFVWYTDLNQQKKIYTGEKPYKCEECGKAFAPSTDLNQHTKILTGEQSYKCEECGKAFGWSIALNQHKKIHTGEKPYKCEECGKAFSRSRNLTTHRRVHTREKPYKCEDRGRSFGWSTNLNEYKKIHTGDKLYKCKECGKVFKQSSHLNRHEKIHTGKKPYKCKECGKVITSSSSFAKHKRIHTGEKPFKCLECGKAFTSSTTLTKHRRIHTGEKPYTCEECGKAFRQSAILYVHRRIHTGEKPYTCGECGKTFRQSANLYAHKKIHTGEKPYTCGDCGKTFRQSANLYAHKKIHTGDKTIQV
# Method in brief: (§1)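 Bead-immobilised tagged transcription factor (full-length or DNA-binding-domain fragment), made in HEK293 lysate or cell-free extract, was incubated with a randomized 40-base DNA library. Binding was for 1 h at room temperature in HEPES/KCl low-stringency buffer with Tween20. After washing and heat elution, bound DNA was PCR-amplified over successive cycles and Illumina-sequenced (~3 million 60 bp reads per sample). Binding signal is a relative k-mer count in selected reads; higher means tighter binding.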
# ZNF721 DBD1 = ZNF721 DBD1 (Homo sapiens, UniProt Q8TF20-2 29-461)
# ZNF721 DBD1, sequence (Q8TF20 17-449): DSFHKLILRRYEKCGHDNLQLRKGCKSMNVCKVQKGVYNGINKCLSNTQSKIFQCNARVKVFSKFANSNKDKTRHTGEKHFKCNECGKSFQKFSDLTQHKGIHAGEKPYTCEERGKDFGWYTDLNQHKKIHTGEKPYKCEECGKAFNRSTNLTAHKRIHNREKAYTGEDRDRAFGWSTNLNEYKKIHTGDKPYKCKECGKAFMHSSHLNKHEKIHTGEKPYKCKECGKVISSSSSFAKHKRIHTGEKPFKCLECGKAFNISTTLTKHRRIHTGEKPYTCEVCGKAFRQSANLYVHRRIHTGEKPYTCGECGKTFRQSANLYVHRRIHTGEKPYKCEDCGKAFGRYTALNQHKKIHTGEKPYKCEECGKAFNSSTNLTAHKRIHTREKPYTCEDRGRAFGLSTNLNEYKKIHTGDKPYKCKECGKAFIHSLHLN
# Method in brief: as §1
# ZNF721 DBD2 = ZNF721 DBD2 (Homo sapiens, UniProt Q8TF20-2 395-923)
# ZNF721 DBD2, sequence (Q8TF20 383-911): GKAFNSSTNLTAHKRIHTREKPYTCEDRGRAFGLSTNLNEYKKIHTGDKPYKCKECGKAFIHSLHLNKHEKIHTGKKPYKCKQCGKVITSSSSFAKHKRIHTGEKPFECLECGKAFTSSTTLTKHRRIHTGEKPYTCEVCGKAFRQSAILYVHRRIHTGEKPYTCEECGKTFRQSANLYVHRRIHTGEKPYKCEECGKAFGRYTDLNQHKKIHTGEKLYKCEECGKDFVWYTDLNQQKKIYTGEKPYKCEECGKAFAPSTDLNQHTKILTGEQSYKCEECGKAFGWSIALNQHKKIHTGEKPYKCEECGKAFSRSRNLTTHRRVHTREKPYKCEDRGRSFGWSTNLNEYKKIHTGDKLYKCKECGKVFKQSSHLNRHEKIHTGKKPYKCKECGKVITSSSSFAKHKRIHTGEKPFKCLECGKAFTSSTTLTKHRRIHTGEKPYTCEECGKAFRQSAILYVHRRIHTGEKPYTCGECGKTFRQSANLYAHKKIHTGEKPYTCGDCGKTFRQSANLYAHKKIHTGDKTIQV
# Method in brief: as §1
Sequence,binding signal (ZNF721 full-length) [relative 10-mer count],binding signal (ZNF721 DBD1) [relative 10-mer count],binding signal (ZNF721 DBD2) [relative 10-mer count]
ACCCTCCCAC,0.119,0.00734,0.00587
AGTGTTTCCA,0.13,0.0113,0.284
ACGCCCACCC,0.129,0.00486,0.00587
CCCGCCCCGC,0.154,0.00518,0.00144
AGGGGCGGGG,0.125,0.0044,0.00168
CCATCCCCCC,0.155,0.00592,0.0036
CACACCACCC,0.142,0.00573,0.00527
ACCAAAAAAA,0.128,0.00904,0.0723
CGCTTCTTTC,0.12,0.081,0.0018
CACCCCCGCC,0.193,0.00683,0.00288
GCCCCAACCC,0.105,0.00376,0.00168
AGCGTATCCT,0.146,0.0287,0.192
CCCCCGTCCC,0.173,0.00642,0.00252
CTTTTTTTTC,0.171,0.0293,0.0669
CCAGCCCACC,0.12,0.00353,0.00336
GGGAGGGGGA,0.161,0.00752,0.00395
AGGTGGTGGG,0.113,0.00601,0.00587
ACAAAAAAGC,0.187,0.0198,0.0647
CAGGGGTGGG,0.103,0.00482,0.00419
AAGCGTATCC,0.108,0.0756,0.00863
AAAACAGTAT,0.105,0.00124,0.155
CCGCACCCCC,0.152,0.00569,0.00156
CGTCCCCCAC,0.104,0.00468,0.00407
CACCCCCACA,0.116,0.00482,0.00779

Sequence,binding signal (ZNF721 full-length) [relative 10-mer count],binding signal (ZNF721 DBD1) [relative 10-mer count],binding signal (ZNF721 DBD2) [relative 10-mer count]
CACGCCACCC,0.103,0.00344,0.00587
CCACCCAGCC,0.102,0.00294,0.00264
GTGGGGGGGA,0.145,0.00587,0.00348
CCCACCCTCA,0.114,0.00573,0.00971
AAGCAGCATA,0.179,0.00216,0.199
CCTCCCACCA,0.115,0.00784,0.00491
CCCCTCGCCC,0.161,0.00665,0.00372
CACCCCCCCC,0.217,0.00789,0.00384
AAAAAAGCAC,0.158,0.0181,0.0367
GGGGTGGGGA,0.194,0.0094,0.00264
ACCCACCCCA,0.167,0.00798,0.00515
CCCACCCCCG,0.214,0.00771,0.00264
CAAAAAAAAA,0.226,0.0215,0.0886
CCATCCCACC,0.138,0.00697,0.00575
CCACCCCCCG,0.179,0.00628,0.0024
AAAAAAAGCG,0.217,0.0356,0.0422
CCCCCTCCTC,0.116,0.00459,0.00395
CGCCCCACCC,0.236,0.00844,0.00312
CCGCCACCAC,0.106,0.00417,0.0036
ACCCTCCACC,0.127,0.00482,0.00707
CCCTCCCCGC,0.139,0.00555,0.00995
CCCTCGCCCC,0.167,0.00702,0.00336
CCCCCCACCG,0.17,0.00605,0.0036
CACCCACCAC,0.196,0.00949,0.00779

Sequence,binding signal (ZNF721 full-length) [relative 10-mer count],binding signal (ZNF721 DBD1) [relative 10-mer count],binding signal (ZNF721 DBD2) [relative 10-mer count]
CCACCCCATC,0.11,0.00509,0.00791
CCCACCACAC,0.155,0.00583,0.00947
CCCCGCACCC,0.179,0.00812,0.00252
GGAGGGGGGA,0.131,0.00601,0.00336
AAAAAAAACA,0.37,0.00592,0.252
CCACCCACCC,0.415,0.0173,0.00587
ACCTCCCACC,0.113,0.00578,0.00348
GAAAAAAGCA,0.344,0.0533,0.15
CCCACCTACC,0.111,0.00573,0.00659
CTCCCCACCC,0.198,0.00936,0.00395
AAAAGGCATA,0.133,0.00161,0.116
ACCCCATCCC,0.102,0.00367,0.0024
ACCACCCCCC,0.211,0.00771,0.00288
CCCCACCCCA,0.297,0.0112,0.00288
CCGAAAAAAG,0.106,0.016,0.0415
ACCCCCCCGC,0.112,0.00248,0.003
CCACCCCACG,0.131,0.00495,0.00491
GCCCCCCTCC,0.128,0.00527,0.00264
CCCTCCTCCC,0.179,0.00927,0.00479
AGGTGGGGGG,0.157,0.0067,0.00527
CCCCAGCCCC,0.202,0.0083,0.0018
CCCTCCCCCG,0.145,0.00555,0.00467
CCCCCGCTCC,0.103,0.0033,0.00144
CAGCCCCCCC,0.103,0.00284,0.0267

Sequence,binding signal (ZNF721 full-length) [relative 10-mer count],binding signal (ZNF721 DBD1) [relative 10-mer count],binding signal (ZNF721 DBD2) [relative 10-mer count]
CACGCCCCCC,0.123,0.00454,0.00635
CACCCACCCG,0.132,0.0039,0.00264
CCCCTCCACC,0.274,0.0117,0.00851
CCCTCCCTCC,0.178,0.0107,0.0211
GGTGGTGGGA,0.157,0.00784,0.00455
CCCCCCTGCC,0.121,0.00399,0.00168
CTCCACCCCC,0.178,0.00812,0.00467
ACCCCACCCC,0.277,0.0101,0.00324
CGAAAAAACA,0.153,0.0022,0.161
AAGAAAAAAG,0.166,0.0407,0.0319
CAGCGTATCC,0.324,0.00174,0.648
CGAAAAAAGC,0.221,0.0584,0.0645
CCACCCTCCC,0.246,0.0111,0.00467
CCTCCACCCA,0.111,0.00505,0.00527
AAAAAGGCAT,0.188,0.00266,0.155
CCCACCCACG,0.141,0.00472,0.00551
CGCCCCTCCC,0.158,0.00605,0.00336
AAAAAAAGGT,0.117,0.00583,0.0857
GACCCACCCC,0.124,0.00427,0.0018
CAACAAAGCA,0.126,0.00101,0.145
AAAAGCTATC,0.233,0.129,0.00168
CACCCCGCCA,0.108,0.00404,0.00455
ACACCCCACC,0.13,0.00413,0.00204
CCCCCACGCC,0.181,0.00688,0.00419

Sequence,binding signal (ZNF721 full-length) [relative 10-mer count],binding signal (ZNF721 DBD1) [relative 10-mer count],binding signal (ZNF721 DBD2) [relative 10-mer count]
ACCCACACCC,0.108,0.00527,0.00527
AAACAGCATG,0.284,0.00101,0.345
AAGCAGCGTA,0.162,0.00124,0.201
CACTTCATAC,0.747,1,0.00144
AACAGGGTAT,0.138,0.00119,0.2
CCCACCCAAC,0.172,0.00679,0.0113
CTCCCCCCTC,0.108,0.00605,0.00336
CCCTCCACCC,0.321,0.0139,0.00731
CCAACCCACC,0.171,0.00642,0.00395
CCTCCCACCC,0.255,0.0139,0.00599
CCACGCCCCA,0.109,0.00422,0.0024
CCCACCACGC,0.108,0.00408,0.00539
GCCACCCCCC,0.138,0.00546,0.00348
CCACACCCAC,0.128,0.00605,0.00515
TCCCCCACCA,0.114,0.00527,0.00407
CACCGCCCCA,0.107,0.00404,0.0024
CTACCCCCCC,0.105,0.00427,0.00312
CCGCCTCCCC,0.155,0.00798,0.00204
CCGACCCACC,0.115,0.00367,0.00467
CACCCCAACC,0.142,0.0061,0.00407
CCTACCCCCC,0.127,0.00555,0.00707
CCTCGCCCCC,0.123,0.00592,0.00144
AAAAGCAGCA,0.304,0.00578,0.296
CACCCAACCC,0.123,0.005,0.00252
